In PubChem BioAssay AID1159580 (chemical genetic matrix, 2015):
Values joined by “and” are separate entries in the source; they are usually repeats but may differ in a detail not shown here. Equal entries are not always repeated. The campaign covered roughly 5,500 compounds. About 2,000 (36%) were called active. About 18% were inconclusive and are not listed. Rule as the data show it: active = normalized growth mostly below about 0.91 (no sharp cut-off); inconclusive = no clear call, values can overlap the other calls; inactive = mostly above about 0.92. The list shows a part of the results.

Assay: chemical genetic growth profiling, strain panel (AID 1159580);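 also: tested at 20 µM; growth read once vehicle control cultures reached saturation at 30 °C; 1 = growth at the plate median or of vehicle wells; lower values mean less growth of the strain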
Settings: S. cerevisiae deletion strains, growth OD

Measured: normalized growth

NC(Cc1ccc(Cl)cc1)C(=O)O (stereo not drawn)
inactive: locus YAL013W, strain DEP1, stronger effect = lower value 1 | locus YAL021C, strain ccr4, stronger effect = lower value 0.989 | locus YAL026C, strain drs2, stronger effect = lower value 1.01 | locus YAL030W, strain snc1, stronger effect = lower value 0.993 | locus YAL040C, strain CLN3, stronger effect = lower value 1 | locus YBL061C, strain skt5, stronger effect = lower value 0.999 | locus YBR009C, strain hhf1, stronger effect = lower value 0.993 | locus YBR021W, strain FUR4, stronger effect = lower value 1.01 | locus YBR023C, strain chs3, stronger effect = lower value 0.991 | locus YBR171W, strain sec66, stronger effect = lower value 1.01 | locus YBR229C, strain ROT2, stronger effect = lower value 0.96 | locus YBR231C, strain swc5, stronger effect = lower value 0.997 | locus YBR279W, strain paf1, stronger effect = lower value 0.988 | locus YCL011C, strain gbp2, stronger effect = lower value 1 | locus YCL016C, strain dcc1, stronger effect = lower value 0.989 | locus YCL029C, strain bik1, stronger effect = lower value 0.994 | locus YCL061C, strain MRC1, stronger effect = lower value 1.01 | locus YCL069W, strain vba3, stronger effect = lower value 1 | locus YCR088W, strain abp1, stronger effect = lower value 0.999 | locus YDL005C, strain med2, stronger effect = lower value 0.989 | locus YDL035C, strain GPR1, stronger effect = lower value 0.999 | locus YDL040C, strain nat1, stronger effect = lower value 0.996 | locus YDL074C, strain BRE1, stronger effect = lower value 0.997 | locus YDL101C, strain DUN1, stronger effect = lower value 0.983 | locus YDL134C, strain PPH21, stronger effect = lower value 0.952 | locus YDL185W, strain tfp1, stronger effect = lower value 0.986 | locus YDL192W, strain arf1, stronger effect = lower value 1 | locus YDR001C, strain nth1, stronger effect = lower value 1.01 | locus YDR069C, strain doa4, stronger effect = lower value 0.988 | locus YDR101C, strain arx1, stronger effect = lower value 1.01 | locus YDR137W, strain rgp1, stronger effect = lower value 0.998 | locus YDR150W, strain NUM1, stronger effect = lower value 0.974 | locus YDR159W, strain sac3, stronger effect = lower value 0.976 | locus YDR162C, strain NBP2, stronger effect = lower value 1.01 | locus YDR195W, strain ref2 0.971 | locus YDR297W, strain sur2, stronger effect = lower value 0.992 | locus YDR318W, strain mcm21, stronger effect = lower value 0.987 | locus YDR334W, strain swr1, stronger effect = lower value 1.02 | locus YDR335W, strain msn5, stronger effect = lower value 1 | locus YDR388W, stronger effect = lower value 0.996 | locus YDR392W, strain spt3, stronger effect = lower value 0.936 | locus YDR502C, strain sam2, stronger effect = lower value 1 | locus YEL003W, strain gim4, stronger effect = lower value 1 | locus YEL037C, strain rad23, stronger effect = lower value 1.02 | locus YEL061C, strain CIN8 (second series), stronger effect = lower value 1.01 | locus YEL061C, strain CIN8, stronger effect = lower value 0.99 | locus YER015W, strain faa2, stronger effect = lower value 1 | locus YER016W, strain bim1, stronger effect = lower value 0.992 | locus YER110C, stronger effect = lower value 0.982 | locus YER111C, strain swi4, stronger effect = lower value 1.01 | locus YER155C, strain BEM2 (second series), stronger effect = lower value 0.975 | locus YER155C, strain BEM2, stronger effect = lower value 1.01 | locus YER167W, strain BCK2, stronger effect = lower value 0.999 | locus YFR010W, strain ubp6, stronger effect = lower value 1.03 | locus YGL078C, strain dbp3, stronger effect = lower value 0.988 | locus YGL086W, strain mad1, stronger effect = lower value 1.01 | locus YGL167C, strain pmr1, stronger effect = lower value 0.997 | locus YGL173C, strain kem1, stronger effect = lower value 1 | locus YGL227W, strain vid30, stronger effect = lower value 0.999 | locus YGL240W, strain doc1, stronger effect = lower value 0.972 | locus YGL248W, strain PDE1, stronger effect = lower value 0.987 | locus YGL253W, strain hxk2, stronger effect = lower value 1.01 | locus YGR078C, strain PAC10, stronger effect = lower value 0.991 and 1 | locus YGR135W, strain pre9, stronger effect = lower value 1 | locus YGR229C, strain SMI1, stronger effect = lower value 0.993 | locus YGR252W, strain gcn5, stronger effect = lower value 0.989 | locus YHR013C, strain ard1, stronger effect = lower value 0.994 | locus YHR027C, strain rpn1, stronger effect = lower value 0.992 | locus YHR030C, strain SLT2, stronger effect = lower value 0.986 and 0.959 | locus YHR079C, strain IRE1 (second series), stronger effect = lower value 0.991 | locus YHR079C, strain IRE1, stronger effect = lower value 0.986 | locus YHR094C, strain hxt1, stronger effect = lower value 0.994 | locus YHR129C, strain ARP1, stronger effect = lower value 0.985 | locus YHR142W, strain chs7, stronger effect = lower value 1.03 | locus YHR200W, strain rpn10, stronger effect = lower value 1 | locus YIL066C, strain RNR3, stronger effect = lower value 0.982 | locus YIL073C, strain SPO22, stronger effect = lower value 1.02 | locus YIL125W, strain kgd1, stronger effect = lower value 0.998 | locus YIR030C, strain dcg1, stronger effect = lower value 1 | locus YJL092W, strain hpr5, stronger effect = lower value 1.01 | locus YJL095W, strain BCK1 (second series), stronger effect = lower value 0.99 | locus YJL095W, strain BCK1, stronger effect = lower value 1.02 and 0.993 | locus YJL115W, strain asf1, stronger effect = lower value 0.994 | locus YJL129C, strain trk1, stronger effect = lower value 1.02 | locus YJL134W, strain LCB3, stronger effect = lower value 0.99 | locus YJL154C, strain vps35, stronger effect = lower value 1.01 | locus YJL164C, strain tpk1, stronger effect = lower value 0.992 | locus YJL166W, strain qcr8, stronger effect = lower value 0.991 | locus YJL168C, strain set2, stronger effect = lower value 0.994 | locus YJL187C, strain SWE1 (second series), stronger effect = lower value 0.975 | locus YJL187C, strain SWE1, stronger effect = lower value 0.993 | locus YJR043C, strain POL32, stronger effect = lower value 1.01 | locus YJR066W, strain TOR1, stronger effect = lower value 0.902
